# Inconclusive results are not listed. Where a call stands in place of a potency, no number is given. Calls of active or inactive are those of the source. Unless noted, the call rests on the fitted dose curve; in most records, active means well fitted curve in the direction sought with a large enough effect; inconclusive means small, poorly fitted or top-dose-only effect, or another doubt; inactive means no such curve, though single readings can be large; an effect the other way counts as inactive or inconclusive.
# What was measured:
# [1] = target: Rap guanine nucleotide exchange factor 3 (Homo sapiens) (UniProt O95398); experiment: Confirmatory qHTS for antagonist of cAMP-regulated guanine nucleotide exchange factor 3 (EPAC1) (AID 1645880); details: EPAC1 Rap1B-BODIPY-GDP exchange, fluorescence; activity, negative = inhibition: at 115 µM (top of the series); further: nearly all actives have a fitted effect of over 55% in size; further: potency means the concentration at half of the fitted maximal effect
# Rap guanine nucleotide exchange factor 3 (Homo sapiens), sequence (O95398 whole entry, looked up): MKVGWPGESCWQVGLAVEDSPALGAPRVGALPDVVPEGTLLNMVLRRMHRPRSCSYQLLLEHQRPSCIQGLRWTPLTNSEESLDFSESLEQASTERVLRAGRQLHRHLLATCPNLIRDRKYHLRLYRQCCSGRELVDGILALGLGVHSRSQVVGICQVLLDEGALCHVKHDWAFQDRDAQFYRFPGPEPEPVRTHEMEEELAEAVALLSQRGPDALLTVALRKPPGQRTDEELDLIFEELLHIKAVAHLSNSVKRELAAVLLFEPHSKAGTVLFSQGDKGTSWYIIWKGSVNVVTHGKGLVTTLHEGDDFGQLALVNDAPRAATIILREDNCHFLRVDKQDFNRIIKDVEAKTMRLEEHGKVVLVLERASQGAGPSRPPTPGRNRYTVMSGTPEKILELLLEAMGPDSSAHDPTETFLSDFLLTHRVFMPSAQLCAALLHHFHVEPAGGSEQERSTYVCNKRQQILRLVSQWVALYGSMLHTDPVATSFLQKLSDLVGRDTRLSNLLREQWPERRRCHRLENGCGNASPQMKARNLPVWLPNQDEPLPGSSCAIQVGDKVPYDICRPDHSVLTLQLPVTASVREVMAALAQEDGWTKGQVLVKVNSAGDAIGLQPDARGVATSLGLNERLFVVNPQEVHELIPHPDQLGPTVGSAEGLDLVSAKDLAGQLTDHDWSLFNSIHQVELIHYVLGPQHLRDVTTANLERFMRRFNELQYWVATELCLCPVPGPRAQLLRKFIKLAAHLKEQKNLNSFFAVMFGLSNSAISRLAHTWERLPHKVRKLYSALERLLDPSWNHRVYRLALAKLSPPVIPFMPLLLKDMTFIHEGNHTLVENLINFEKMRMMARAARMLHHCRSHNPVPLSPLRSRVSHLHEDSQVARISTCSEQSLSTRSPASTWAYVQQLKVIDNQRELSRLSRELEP
# Summary of the method: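 Nucleotide exchange uses 100 nM EPAC1, 250 nM RAP1B-BODIPY-GDP and 50 uM GDP, with compounds in a concentration-titration series. After 5 min at room temperature, fluorescence (480 nm ex/540 nm em) is read every 5 min for 30 min. Data are normalized to control ATA and DMSO.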
# [2] = target: Rap guanine nucleotide exchange factor 3 (Homo sapiens) (UniProt O95398); experiment: Confirmatory qHTS for agonist of cAMP-regulated guanine nucleotide exchange factor 3 (EPAC1) (AID 1645881);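 further: EPAC1 catalysed release of BODIPY-GDP from Rap1B seen as fluorescence loss; nearly all actives have a fitted effect of over 75% in size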
# [3] = target: Rap guanine nucleotide exchange factor 4 (Homo sapiens) (UniProt Q8WZA2); experiment: Confirmatory qHTS for agonist of cAMP-regulated guanine nucleotide exchange factor 4 (EPAC2) (AID 1645884);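 further: nucleotide exchange releases bodipy-GDP from Rap1 and this lowers its fluorescence; nearly all actives have a fitted effect of over 65% in size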
# Rap guanine nucleotide exchange factor 4 (Homo sapiens), sequence (Q8WZA2 whole entry, looked up): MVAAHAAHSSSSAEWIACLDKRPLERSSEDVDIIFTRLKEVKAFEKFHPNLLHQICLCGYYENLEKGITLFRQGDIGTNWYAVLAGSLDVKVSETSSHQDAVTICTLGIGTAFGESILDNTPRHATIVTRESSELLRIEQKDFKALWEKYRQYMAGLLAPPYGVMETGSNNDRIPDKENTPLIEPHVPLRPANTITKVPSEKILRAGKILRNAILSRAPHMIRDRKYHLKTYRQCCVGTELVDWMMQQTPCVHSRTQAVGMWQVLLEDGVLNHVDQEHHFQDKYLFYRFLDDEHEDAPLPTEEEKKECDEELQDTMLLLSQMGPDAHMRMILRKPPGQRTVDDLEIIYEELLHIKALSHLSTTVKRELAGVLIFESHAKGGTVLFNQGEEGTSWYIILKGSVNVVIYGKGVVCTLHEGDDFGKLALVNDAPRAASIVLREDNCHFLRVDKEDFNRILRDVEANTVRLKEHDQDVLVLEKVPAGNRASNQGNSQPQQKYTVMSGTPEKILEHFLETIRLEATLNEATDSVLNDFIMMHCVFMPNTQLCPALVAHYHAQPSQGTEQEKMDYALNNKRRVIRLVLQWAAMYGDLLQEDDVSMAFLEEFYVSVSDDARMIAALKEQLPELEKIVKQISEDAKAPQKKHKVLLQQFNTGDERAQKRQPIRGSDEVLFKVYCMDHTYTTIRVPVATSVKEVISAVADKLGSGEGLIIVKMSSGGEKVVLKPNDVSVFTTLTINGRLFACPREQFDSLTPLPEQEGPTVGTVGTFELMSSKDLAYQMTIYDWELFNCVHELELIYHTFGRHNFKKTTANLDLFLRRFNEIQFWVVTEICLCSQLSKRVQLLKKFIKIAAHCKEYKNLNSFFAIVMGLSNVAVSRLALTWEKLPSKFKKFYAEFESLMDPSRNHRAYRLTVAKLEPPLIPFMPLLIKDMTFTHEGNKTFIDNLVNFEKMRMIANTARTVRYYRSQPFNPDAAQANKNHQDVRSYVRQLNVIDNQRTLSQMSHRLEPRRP
# [4] = target: Rap guanine nucleotide exchange factor 4 (Homo sapiens) (UniProt Q8WZA2); experiment: Confirmatory qHTS for antagonist of cAMP-regulated guanine nucleotide exchange factor 4 (EPAC2) (AID 1645885); further: nearly all actives have a fitted effect of over 25% in size; further: potency means the concentration at half of the fitted maximal effect
# [5] = target: Rap guanine nucleotide exchange factor 3 (Homo sapiens) (UniProt O95398); experiment: Counterscreen qHTS for antagonist of cAMP-regulated guanine nucleotide exchange factor 3 (EPAC1) (AID 1645888);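 further: fluorescence loss as bound BODIPY-GDP is released from Rap1B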
# Summary of the method: (§1)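 Rap1B–BODIPY-GDP (250 nM) with 50 uM GDP; compounds pin-transferred to 9.74 nM–152 uM final (activator) or from 7.32 nM upwards (inhibitor). Fluorescence Ex/Em 480/540 nm read at 5 and 30 min, then after adding cAMP or buffer, at room temperature.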
# [6] = target: Rap guanine nucleotide exchange factor 3 (Homo sapiens) (UniProt O95398); experiment: Counterscreen qHTS for agonist of cAMP-regulated guanine nucleotide exchange factor 3 (EPAC1) (AID 1645889); further: nearly all actives have a fitted effect of over 40% in size
# Summary of the method: as §1
# [7] = target: Catechol O-methyltransferase (Homo sapiens) (UniProt P21964); experiment: Confirmatory Screen for Target Class Profiling of Small Molecule Inhibitors of Methyltransferases (AID 1745852; calls by dose curve; further: potency means the concentration at half of the fitted maximal effect); details: MTase-Glo luminescence, SAH detection, recombinant enzyme; measured here: COMT max response; stronger effect = lower value
# Catechol O-methyltransferase (Homo sapiens), sequence (P21964 whole entry, looked up): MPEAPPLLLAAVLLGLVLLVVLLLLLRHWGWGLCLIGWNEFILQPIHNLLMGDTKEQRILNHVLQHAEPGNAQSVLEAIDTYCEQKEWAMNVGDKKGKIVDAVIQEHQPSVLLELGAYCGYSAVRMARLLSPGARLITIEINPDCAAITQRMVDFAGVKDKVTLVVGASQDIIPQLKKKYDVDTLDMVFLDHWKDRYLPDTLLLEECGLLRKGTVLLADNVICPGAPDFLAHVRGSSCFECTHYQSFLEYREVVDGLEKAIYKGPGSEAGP
# [8] = target: Guanidinoacetate N-methyltransferase (Homo sapiens) (UniProt Q14353); experiment: as above; details: activity change, negative = inhibition: at 57.3 µM (top of the series) unless noted
# [9] = target: Nicotinamide N-methyltransferase (Homo sapiens) (UniProt P40261); experiment: as above; details: MTase-Glo luminescence, SAH detection, recombinant enzyme; measured here: NNMT max response; stronger effect = lower value
# Nicotinamide N-methyltransferase (Homo sapiens), sequence (P40261 whole entry, looked up): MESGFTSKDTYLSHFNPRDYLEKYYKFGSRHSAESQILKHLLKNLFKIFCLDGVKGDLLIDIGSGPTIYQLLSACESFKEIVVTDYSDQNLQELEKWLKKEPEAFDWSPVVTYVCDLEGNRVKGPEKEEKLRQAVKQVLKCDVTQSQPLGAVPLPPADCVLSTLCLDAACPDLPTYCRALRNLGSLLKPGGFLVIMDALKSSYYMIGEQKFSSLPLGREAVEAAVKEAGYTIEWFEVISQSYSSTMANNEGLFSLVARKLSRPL
# [10] = target: Phenylethanolamine N-methyltransferase (Homo sapiens) (UniProt P11086); experiment: as above; details: MTase-Glo luminescence, SAH detection, recombinant enzyme; measured here: PNMT max response; stronger effect = lower value
# Phenylethanolamine N-methyltransferase (Homo sapiens), sequence (P11086 whole entry, looked up): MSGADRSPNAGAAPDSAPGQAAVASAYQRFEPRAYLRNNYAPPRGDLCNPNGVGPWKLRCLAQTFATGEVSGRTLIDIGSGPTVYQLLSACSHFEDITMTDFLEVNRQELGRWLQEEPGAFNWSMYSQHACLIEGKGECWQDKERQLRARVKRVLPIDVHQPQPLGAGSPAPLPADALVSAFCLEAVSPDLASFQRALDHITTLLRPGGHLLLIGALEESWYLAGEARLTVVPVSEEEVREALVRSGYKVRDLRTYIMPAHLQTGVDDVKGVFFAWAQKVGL
smiles,measurement,setting,value
O=C(CSC1=NCCS1)N1N=C(c2cccs2)CC1c1ccc(F)cc1 (stereo unspecified),Potency,[1],inactive
same,Potency,[2],inactive
same,activation,[3],"6.13% [at 17.1 µM, percent relative to cAMP agonist control] (inactive)"
same,Potency,[4],inactive
same,"activity change, negative = inhibition",[5],4.6% [at 30.8 µM] (inactive)
same,activation,[6],21.2% [at 30.8 µM] (inactive)
CCN(c1ccccc1)S(=O)(=O)c1ccc(C(=O)Nc2ccncc2)cc1,Potency,[1],inactive
same,Potency,[2],inactive
same,activation,[3],"-2.02% [at 17.1 µM, percent relative to cAMP agonist control] (inactive)"
same,Potency,[4],inactive
same,"activity change, negative = inhibition",[5],-7.46% [at 30.8 µM] (inactive)
same,activation,[6],15% [at 30.8 µM] (inactive)
CCOC(=O)N1CCN(C(=O)C(C)(C)Oc2ccc(Cl)cc2)CC1,Potency,[1],inactive
same,Potency,[2],inactive
same,activation,[3],"3.62% [at 17.1 µM, percent relative to cAMP agonist control] (inactive)"
same,Potency,[4],0.239 µM (active)
same,"activity change, negative = inhibition",[5],6.37% [at 30.8 µM] (inactive)
same,activation,[6],21.9% [at 30.8 µM] (inactive)
CCOc1cc2c3c(c1)C(C)=CC(C)(C)N3C(=O)C2=O,Potency,[1],inactive
same,Potency,[2],inactive
same,activation,[3],"-1.35% [at 17.1 µM, percent relative to cAMP agonist control] (inactive)"
same,Potency,[4],inactive
same,"activity change, negative = inhibition",[5],-14.8% [at 30.8 µM] (inactive)
same,activation,[6],25% [at 30.8 µM] (inactive)
CCOC(=O)c1sc2nc(NC(=O)COc3ccccc3)sc2c1C,Potency,[1],inactive
same,Potency,[2],inactive
same,activation,[3],"1.9% [at 17.1 µM, percent relative to cAMP agonist control] (inactive)"
same,Potency,[4],inactive
same,"activity change, negative = inhibition",[5],-6.87% [at 30.8 µM] (inactive)
same,activation,[6],25% [at 30.8 µM] (inactive)
Cc1ccc(OCC(=O)OC(C)CN(C)Cc2ccccc2)cc1 (stereo unspecified),Potency,[1],inactive
same,Potency,[2],inactive
same,activation,[3],"4.43% [at 17.1 µM, percent relative to cAMP agonist control] (inactive)"
same,Potency,[4],inactive
same,"activity change, negative = inhibition",[5],8.78% [at 30.8 µM] (inactive)
same,activation,[6],10.6% [at 30.8 µM] (inactive)
CCCc1nc2ccc(C(=O)OC)cn2c1Cc1ccccc1,Potency,[1],inactive
same,Potency,[2],inactive
same,Potency,[3],inactive
same,Potency,[4],33.8 µM (active)
same,Potency,[5],inactive
same,Potency,[6],inactive
COCCn1c(-c2ccc(Br)cc2)csc1=Nc1cccnc1,Potency,[1],inactive
same,Potency,[2],inactive
same,Potency,[3],inactive
same,Potency,[4],inactive
same,Potency,[5],inactive
same,Potency,[6],inactive
O=C(c1ccco1)N(CCC(c1ccccc1)c1ccco1)Cc1ccccc1 (stereo unspecified),Potency,[1],44.7 µM (active)
same,Potency,[2],inactive
same,activation,[3],"1.75% [at 17.1 µM, percent relative to cAMP agonist control] (inactive)"
same,Potency,[4],inactive
same,"activity change, negative = inhibition",[5],-8.3% [at 30.8 µM] (inactive)
same,activation,[6],15.8% [at 30.8 µM] (inactive)
COc1ccc(-n2ccn(Cc3ccc(C)cc3)c(=O)c2=O)cc1OC,Potency,[1],inactive
same,Potency,[2],inactive
same,Potency,[3],inactive
same,Potency,[4],inactive
same,Potency,[5],inactive
same,Potency,[6],inactive
O=C(O)CN1C(=O)/C(=C\c2cc(Br)ccc2OCc2ccc(Cl)cc2)SC1=S,Potency,[1],30.1 µM (active)
same,Potency,[2],inactive
same,Potency,[3],inactive
same,Potency,[4],47.8 µM (active)
same,Potency,[5],inactive
same,Potency,[6],inactive
COc1cc2c(c(OC)c1OC)C(c1ccc3c(c1)OCO3)CC(=O)O2 (stereo unspecified),Potency,[1],inactive
same,Potency,[2],inactive
same,activation,[3],"4.62% [at 17.1 µM, percent relative to cAMP agonist control] (inactive)"
same,Potency,[4],inactive
same,"activity change, negative = inhibition",[5],-9.71% [at 30.8 µM] (inactive)
same,activation,[6],18.7% [at 30.8 µM] (inactive)
O=C1CCc2cc(NS(=O)(=O)c3ccc([N+](=O)[O-])cc3)cc3c2N1CC3,Potency,[1],inactive
same,Potency,[2],inactive
same,Potency,[3],inactive
same,Potency,[4],inactive
same,Potency,[5],inactive
same,Potency,[6],inactive
CCCCNC(=O)c1cc(-c2ccc3c(c2)OCO3)on1,Potency,[1],inactive
same,Potency,[2],inactive
same,Potency,[3],inactive
same,Potency,[4],inactive
same,Potency,[5],inactive
same,Potency,[6],inactive
Cc1ccc(S(=O)(=O)CCC(=O)Nc2sccc2C#N)cc1,Potency,[1],inactive
same,Potency,[2],inactive
same,activation,[3],"6.67% [at 17.1 µM, percent relative to cAMP agonist control] (inactive)"
same,Potency,[4],inactive
same,"activity change, negative = inhibition",[5],-10.4% [at 30.8 µM] (inactive)
same,activation,[6],34.4% [at 30.8 µM] (inactive)
C/C(=N\NC(=O)c1cc(O)ccc1O)c1cccc(NC(=O)c2ccc(Cl)cc2)c1,Potency,[1],75.7 µM (active)
same,Potency,[2],inactive
same,Potency,[3],inactive
same,Potency,[4],inactive
same,Potency,[5],inactive
same,Potency,[6],inactive
NC(=O)c1ccsc1NC(=O)CS(=O)(=O)c1ccc(F)cc1,Potency,[1],inactive
same,Potency,[2],inactive
same,Potency,[3],inactive
same,Potency,[4],inactive
same,Potency,[5],inactive
same,Potency,[6],inactive
Cc1cc(C)c2cccc(N)c2n1,Potency,[1],inactive
same,Potency,[2],inactive
same,activation,[3],"3.77% [at 17.1 µM, percent relative to cAMP agonist control] (inactive)"
same,Potency,[4],inactive
same,"activity change, negative = inhibition",[5],8.48% [at 30.8 µM] (inactive)
same,activation,[6],7.96% [at 30.8 µM] (inactive)
O=C(CNC(=O)c1sc2ccccc2c1Cl)NCc1cccc(C(F)(F)F)c1,Potency,[1],inactive
same,Potency,[2],inactive
same,Potency,[3],inactive
same,Potency,[4],inactive
same,Potency,[5],inactive
same,Potency,[6],inactive
CC(C)(C)N(NC(=O)Nc1ccc(F)cc1)C(=O)c1ccccc1,Potency,[1],inactive
same,Potency,[2],inactive
same,activation,[3],"0.121% [at 17.1 µM, percent relative to cAMP agonist control] (inactive)"
same,Potency,[4],inactive
same,"activity change, negative = inhibition",[5],-14.2% [at 30.8 µM] (inactive)
same,activation,[6],0.382% [at 30.8 µM] (inactive)
CC(=O)Nc1c(C)nn(-c2ccccc2)c1N1CCC(C(=O)NCc2cccc(F)c2)CC1,Potency,[1],inactive
same,Potency,[2],inactive
same,Potency,[3],inactive
same,Potency,[4],inactive
same,Potency,[5],inactive
same,Potency,[6],inactive
O=C(NCCc1ccccc1)c1ccc2c(=O)[nH]c3c(C(=O)NCC4CCCO4)sc(=S)n3c2c1 (stereo unspecified),Potency,[1],75.7 µM (active)
same,Potency,[2],inactive
same,Potency,[3],inactive
same,Potency,[4],30.1 µM (active)
same,Potency,[5],inactive
same,Potency,[6],inactive
same,activity,[7],-68.6%
same,Potency,[8],24.1 µM (active)
same,activity,[9],-55.9%
same,activity,[10],-66.7%
